UCHL1 block: inhibitors of human UCHL1 deubiquitinase; Ubiquitin carboxyl-terminal hydrolase isozyme L1 (Homo sapiens), P09936; purified UCHL1, Ub-rhodamine cleavage fluorescence; inhibition, % at 20 µM; 0.2% of 47,000 active
USP17 block: inhibitors of human USP17 deubiquitinase | Ubiquitin carboxyl-terminal hydrolase 17-like protein 5 (Homo sapiens), A8MUK1 | purified USP17, Ub-rhodamine cleavage fluorescence, 3 h | inhibition, % at 50 µM | 6.5% of 47,000 active
USP8 block: inhibitors of human USP8 deubiquitinase | Ubiquitin carboxyl-terminal hydrolase 8 (Homo sapiens), P40818 | purified USP8, Ub-rhodamine cleavage fluorescence, 30 min | inhibition, % at 20 µM | 4.2% of 47,000 active | AID 1645853, 2021
USP7 inh: inhibitors of human USP7 deubiquitinase. 0.3% of 47,000 active. AID 1645854, 2021. Ubiquitin carboxyl-terminal hydrolase 7 (Homo sapiens), Q93009. inhibition, % at 20 µM. purified USP7, Ub-rhodamine cleavage fluorescence
OTUD3 inh: inhibitors of human OTUD3 deubiquitinase; OTU domain-containing protein 3 (Homo sapiens), Q5T2D3; purified OTUD3, Ub-rhodamine fluorescence, 2 h; inhibition, % at 25 µM; 0.7% of 47,000 active
USP10 inh: inhibitors of human USP10 deubiquitinase. 1.1% of 47,000 active. inhibition, % at 20 µM. Ubiquitin carboxyl-terminal hydrolase 10 (Homo sapiens), Q14694. AID 1645856, 2021. purified USP10, Ub-rhodamine fluorescence, 60 min
* hit, by the source's call. This is a sample that favours compounds with a hit; in the whole collection about 9.2% have one here. No stated cut-off is given here; in the data, active means inhibition above about 30%; inactive means the rest.

SMILES	UCHL1 block	USP17 block	USP8 block	USP7 inh	OTUD3 inh	USP10 inh
CN(C)Cc1c[nH]c2c(OCc3ccccc3)cccc12	1.1	8.1	1.3	-17.0	14.5	-1.1
C[C@H]1C/C=C/[C@@H](O)[C@@H](O)CC/C=C/c2cc(O)cc(O)c2C(=O)O1	-8.7	-24.6	-46.1	-25.9	-24.3	-4.6
CC(C)=CCCC1(C)C=Cc2c(O)c3c(c(CC=C(C)C)c2O1)O[C@]12C(=C[C@@H]4CC1C(C)(C)O[C@@]2(C/C=C(/C)C(=O)O)C4=O)C3=O (stereo not given in full)	64.4*	82.2*	70.2*	84.5*	76.8*	75.2*
CC[C@@H]1[C@@H](C)O[C@@](O)([C@@H](C)[C@H](O)[C@H](C)[C@H]2OC(=O)/C=C/C=C/[C@H](C)[C@@H]([C@@H](C)[C@@H](O)[C@H](C)[C@@]3(O)C[C@@H](O[C@H]4C[C@H](O)[C@H](O)[C@H](C)O4)[C@H](CC)[C@@H](C)O3)OC(=O)/C=C/C=C/[C@@H]2C)C[C@H]1O[C@H]1C[C@H](O)[C@H](O)[C@H](C)O1	13.2	9.1	-14.8	50.9*	-0.1	1.2
O=c1c2ccccc2nc(CSc2cccc(Cl)c2Cl)n1-c1ccccc1	-2.4	6.3	30.4*	0.2	9.2	21.3
COc1c(Cl)ccc2c(=O)c3c(oc12)C1=C2[C@@H](OCO1)[C@@H](OC)c1cc4c(c(O)c1[C@@]2(O)[C@H]3O)C(=O)N(C)[C@H](OC)[C@@H]4O	12.0	12.4	-16.7	3.7	31.7*	-8.2
c1cnc(NC[C@H]2OC[C@@H]3CCN(Cc4cccnc4)C[C@@H]32)nc1	-1.1	-14.5	-88.6	3.9	-1.4	0.2
CN1CCc2c(C#N)c(N3CCCCC3)n3cnnc3c2C1	-0.8	3.8	-3.8	-3.2	-0.8	-2.1
O=C1C2CCN(CC2)C1Cc1ccc(Cl)cc1 (stereo not given)	-1.0	-13.8	-9.7	-0.5	-3.0	0.2
COC(=O)[C@@]1(O)c2c(oc3cccc(O)c3c2=O)OC=C(C)[C@H]1O	-0.6	3.5	-9.6	-1.9	10.0	0.2
Cc1csc(C2(NC(=O)c3cnn(C(C)(C)C)c3)CCCC2)n1	-0.2	-3.3	0.0	3.4	1.5	1.4
Cc1ccccc1SCc1nc2ccccc2c(=O)n1-c1cccc(C(F)(F)F)c1	9.3	11.3	18.5	-13.8	11.3	7.2
COC(=O)[C@]1(O)O[C@@]2(C(=O)OC)c3c(oc4cc(C)cc(O)c4c3=O)[C@H]3c4c(oc5cc(C)cc(O)c5c4=O)C[C@H]1[C@H]32	-21.0	53.3*	-156.9	-21.9	32.4*	-7.1
COc1c(Cl)ccc2c(=O)c3c(O)c4c5c(c3oc12)OCO[C@H]5[C@@H](OC)c1cc2c(c(O)c1-4)C(=O)N(C)[C@H](OC)[C@@H]2O	5.8	-11.9	6.1	2.0	22.9	2.3
COc1cc(=O)c(C(=O)N2CCC3(CC2)OCCO3)nn1-c1ccc(C)cc1	-4.1	0.1	-2.3	-1.1	-7.2	1.1
COc1ccccc1-c1cc([C@H]2CN3CC[C@H]2C[C@@H]3CN)n(C)n1	-65.8	0.1	54.2*	-46.5	-47.4	-8.7
CCCCCC(O)c1c(O)cc2c(c1O)C(=O)c1c(O)cc(O)cc1C2=O (stereo not given)	6.0	57.7*	-16.1	-103.9	-73.8	33.2*
COc1ccc(-c2cc([C@H]3CN4CC[C@H]3C[C@@H]4CO)n(C)n2)cc1OC	4.1	7.0	-1.6	7.2	10.4	-1.3

Source: PubChem BioAssay
